# Source: PubChem BioAssay (NCI)
# About 83,000 compounds went through this panel and 20% of them were active in at least one assay; those are over-represented in the sample as a whole.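 How to read the values: 0–100, growth inhibition (40 = 60% inhibited); 0, no net growth; -100 to 0, cell death (-40 = 40% of starting cells died; -100 = all dead).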 A number with no mark means an inactive call. Calls of active or inactive are those of the source. How the source made its calls: active means growth percent below 10; inactive means the rest.
# System: SF-268 CNS
# Experiment: NCI-60 one-dose screen, 48 h (100 = growth as untreated, 0 = no growth, -100 = all killed)
# Details: 10 µM
row,SMILES,growth
1,COc1cc(-c2cc(/C=C3\C(=O)Nc4cc(Cl)ccc43)[nH]n2)cc(OC)c1OC,56.7%
2,CCCCCCc1cc(N=Nc2ccc(S(=O)(=O)Nc3cc(C)nc(C)n3)cc2)c(O)cc1O,110%
3,N#CC1=C(Nc2ccccc2Cl)SC(c2ccccc2O)NC1=O (centres undefined),112%
4,COc1cc(-c2nc(Nc3nc4ccccc4s3)[nH]c(=O)c2C#N)cc(OC)c1O,123%
5,CCCCCCCCCCCCCCCCCCOCC(COCCOCC[N+]1(CCCCCC(=O)[O-])CCCC1)Oc1ncccn1 (centres undefined),32.6%
6,COc1ccc(C2=NN(C(=O)c3ccc(S(C)(=O)=O)cc3)C(c3ccc(OC)c(OC)c3)C2)c(OC)c1 (centres undefined),89%
7,COc1ccccc1CNCCCN1C(=O)c2ccc3c4c(ccc(c24)C1=O)C(=O)N(CCCN)C3=O,-22.1% (active)
8,Nc1nc(N)c(NC(=O)CNc2ccc(C(=O)O)cc2)c(N)n1,119%
9,c1ccc(CP(Cc2ccccc2)c2ccccc2)cc1,110%
10,COC(=O)C1(C)Cc2cc(OC(C)=O)c(OC(C)=O)cc2N1 (centres undefined),87.5%
11,CC(=O)OCc1cc(-c2nc3ccccc3[nH]c2=O)nn1-c1ccc(Cl)cc1,109%
12,CC(=O)c1nc2ccccc2n1CCN1CCN(C)CC1,48.1%
13,COc1ccc(-c2nn(-c3cccc(NC(=O)Nc4ccc(Cl)c(C(F)(F)F)c4)c3)cc2-c2ccncc2)cc1Cl,31%
14,COc1cc(C(=O)/C=C/c2cc(-c3cc(OC)c(OC)c(OC)c3)n[nH]2)cc(OC)c1OC,4.97% (active)
15,Cc1cccc(NC2=C(C#N)C(=O)NC3(CCCC3)S2)c1,103%
16,O=C1/C(=C\c2ccc(F)cc2)CN(C(=O)c2ccccc2)C/C1=C\c1ccc(F)cc1,26%
17,COc1cc(-c2cc(/C=C3\C(=O)Nc4ccccc43)[nH]n2)cc(OC)c1OC,74.8%
18,COc1cc(/C=C\c2cc(OC)c(OC)c(OC)c2)cc(NS(=O)(=O)c2ccc(Cl)cc2)c1OC,39.7%
19,S=C1SCC(c2ccccc2)S1 (centres undefined),111%
20,CCN(CC)Cc1cc(Nc2ccnc3cc(Cl)ccc23)ccc1OC,96.6%

row,SMILES,growth
1,COC(=O)C(C(C[N+](=O)[O-])c1ccccc1)=P(c1ccccc1)(c1ccccc1)c1ccccc1 (centres undefined),96.1%
2,O=S(=O)(NCCCNc1nccc(-c2c(-c3ccc(F)cc3)nc3sccn23)n1)c1ccc2ccccc2c1,40.3%
3,CC(=O)N1N=C(c2ccc(Cl)cc2)CC1c1sc(Cl)nc1Cl (centres undefined),80.1%
4,O=c1[nH]c2ccc(Cl)cc2c2ccccc12,79.4%
5,COc1ccc(NC2=NC(C)(CO)CS2)cc1 (centres undefined),103%
6,N#Cc1ncc(Br)c(NC2CCCCCC2)n1,111%
7,O=C(Nc1cccc(-n2cc(-c3ccncc3)c(-c3cc(O)cc(Cl)c3)n2)c1)Nc1ccc(Cl)c(C(F)(F)F)c1,42.1%
8,Nc1ncn(C2OC(CO)C(O)C2O)c(=O)n1 (centres undefined),23.9%
9,O=C(Nc1nc(-c2ccccc2Cl)cs1)c1cc(-c2ccc(Cl)cc2)nc2ccc(Cl)cc12,28.3%
10,Nc1c(C(=O)Nc2cccc(F)c2)sc2nc3c(cc12)C(=O)CCC3,73.5%
11,COc1ccc(-c2cc(/C=C3\C(=O)Nc4ccc(Cl)cc43)[nH]n2)cc1OC,85.8%
12,O=C1CC[C@@H]2CCCC[C@@H]2C1,113%
13,COc1ccc2c(c1)O/C(=C\c1ccc([N+](=O)[O-])s1)C2=O,-9.02% (active)
14,Nc1nc(N)c2c(ccc3nccc32)[nH]1,46.6%
15,Nc1cc2c(cc1Cl)-c1ccc([N+](=O)[O-])cc1/C2=N\O,79.1%
16,COc1cc(-c2cc(/C=C/C(=O)c3ccc4c(c3)OCO4)[nH]n2)cc(OC)c1OC,85.3%
17,COc1ccc(Cl)cc1C(=O)Nc1nc2ccc(Cl)cc2s1,83.2%
18,Cc1cc2c(C)c3cc(C)c(N)cc3nc2cc1N,15.2%
19,O=c1oc2cc(OS(=O)(=O)c3ccccc3)ccc2c2c1CCCCC2,76.8%
